In PubChem BioAssay (Tox21):
Records with an inconclusive call do not appear. Activity calls are given as the source filed them. Unless noted, the call rests on the fitted dose curve; in most records, active means well fitted curve in the direction sought with a large enough effect in the repeat runs; inconclusive means weak or mixed curves; inactive means no such curve, though single readings can be large; an effect the other way counts as inactive or inconclusive.

Assays:
[1] = qHTS assay to test for compound auto fluorescence at 535 nm (green) in HEK293 cells (AID 720680); further: on the % scale 0 is the no-effect control and ±100 the full control effect
[2] = qHTS assay to test for compound auto fluorescence at 460 nm (blue) in HEK293 cell free culture (AID 720681); further: on the % scale 0 is the no-effect control and ±100 the full control effect
Outline: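 Compounds were added to cell-free DMEM with 10% FBS and fluorescence read directly. The blue channel used 405 nm excitation and 460 nm emission, with triamterene as the reference fluorophore.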

[3] = qHTS assay to test for compound auto fluorescence at 535 nm (green) in HEK293 cell free culture (AID 720682); further: on the % scale 0 is the no-effect control and ±100 the full control effect
Outline: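 No cells present: wells hold DMEM supplemented with 10% FBS, into which compound or vehicle is pinned. Green emission is then recorded (485 nm excitation, 535 nm emission) and scaled to fluorescein.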

[4] = qHTS assay to test for compound auto fluorescence at 590 nm (red) in HEK293 cell free culture (AID 720683); further: on the % scale 0 is the no-effect control and ±100 the full control effect
Outline: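 Cell-free wells of DMEM with 10% FBS received compound, and intrinsic fluorescence was read at excitation/emission 540/590 nm. Values expressed as equivalence to Rose Bengal sodium.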

[5] = qHTS assay to test for compound auto fluorescence at 590 nm (red) in HepG2 cell free culture (AID 720684); further: on the % scale 0 is the no-effect control and ±100 the full control effect
Outline: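 Auto fluorescence equivalency versus Rose Bengal sodium, red channel Ex/Em 540/590 nm; compounds in cell-free MEM/10% FBS; DMSO vehicle control.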

[6] = qHTS assay to test for compound auto fluorescence at 460 nm (blue) in HepG2 cell free culture (AID 720685); further: on the % scale 0 is the no-effect control and ±100 the full control effect
Outline: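 Cell-free plates of MEM plus 10% FBS received 23 nL compound or DMSO vehicle; blue-channel (405/460 nm) intensity scored against triamterene as reference fluorophore.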

[7] = qHTS assay to test for compound auto fluorescence at 535 nm (green) in HepG2 cell free culture (AID 720686); further: on the % scale 0 is the no-effect control and ±100 the full control effect
[8] = biological target: Glucocorticoid receptor (Homo sapiens) (UniProt P04150); experiment: qHTS assay to identify small molecule agonists of the glucocorticoid receptor (GR) signaling pathway (AID 720691; active means well fitted activation curve with a large enough effect in the signal ratio in the repeat runs, not every such curve was filed as active; the % refers to the signal ratio; further: on the % scale 0 is the no-effect control and ±100 the full control effect)
Outline: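 Measures GR pathway activation through a GRE-beta-lactamase reporter stably integrated in HeLa cells, with 18 h compound treatment at 37 C and fluorescence detection using a FRET substrate.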

[9] = biological target: Glucocorticoid receptor (Homo sapiens) (UniProt P04150); experiment: qHTS assay to identify small molecule antagonists of the glucocorticoid receptor (GR) signaling pathway (AID 720692; active means well fitted inhibition curve with a large enough effect in the signal ratio in the repeat runs, not every such curve was filed as active; the % refers to the signal ratio; further: on the % scale 0 is the no-effect control and ±100 the full control effect)
Outline: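 Tox21 10K library screened in concentration-response for blockade of dexamethasone (5 nM final)-induced GRE-bla reporter activity in HeLa cells; 18 h treatment, fluorescence read.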

[10] = qHTS assay to identify small molecule antagonists of the glucocorticoid receptor (GR) signaling pathway - cell viability counter screen (AID 720693); further: on the % scale 0 is the no-effect control and ±100 the full control effect; nearly all actives have a fitted effect of over 55% in size
[11] = qHTS assay for identifying genotoxic compounds that show differential cytotoxicity against isogenic chicken DT40 cell lines with known DNA damage response pathways - wild type cell line (AID 743012); further: nearly all actives have a fitted effect of over 60% in size; further: potency means the concentration at half of the fitted maximal effect
Outline: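 Endpoint: CellTiter-Glo luminescence, 30 min RT. Cells: wild type DT40, 300/well. Exposure: compounds in DMSO, 40 h, 37 C/5% CO2, after ~0.5 h pre-incubation.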

[12] = qHTS assay for identifying genotoxic compounds that show differential cytotoxicity against isogenic chicken DT40 cell lines with known DNA damage response pathways - Rev3 mutant cell line (AID 743014); further: nearly all actives have a fitted effect of over 55% in size; further: potency means the concentration at half of the fitted maximal effect
[13] = qHTS assay for identifying genotoxic compounds that show differential cytotoxicity against isogenic chicken DT40 cell lines with known DNA damage response pathways - Rad54/Ku70 mutant cell line (AID 743015); further: nearly all actives have a fitted effect of over 60% in size; further: potency means the concentration at half of the fitted maximal effect
[14] = qHTS assay to identify small molecule antagonists of the androgen receptor (AR) signaling pathway - cell viability counter screen (AID 743033; further: on the % scale 0 is the no-effect control and ±100 the full control effect; nearly all actives have a fitted effect of over 45% in size)
[15] = qHTS assay to test for compound auto fluorescence at 460 nm (blue) in HepG2 cells (AID 720687); further: on the % scale 0 is the no-effect control and ±100 the full control effect
Outline: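 HepG2 cells in MEM with 10% FBS, attached overnight at 37 C, were exposed to compound or DMSO for 1 hr at 37 C, 5% CO2. Blue fluorescence was read at 405/460 nm, with triamterene as reference fluorophore.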

[16] = qHTS assay to identify small molecule antagonists of the androgen receptor (AR) signaling pathway using the MDA cell line - cell viability counter screen (AID 743041; further: nearly all actives have a fitted effect of over 45% in size; further: potency means the concentration at half of the fitted maximal effect)
Outline: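 Compound exposure lasted 16 h at 37C in MDA-kb2 AR-luc cells stimulated with R1881. Protease-based CellTiter-Fluor reagent was applied for the final 30 min and fluorescence measured.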

[17] = biological target: Androgen receptor (Homo sapiens) (UniProt P10275); experiment: qHTS assay to identify small molecule agonists of the androgen receptor (AR) signaling pathway using the MDA cell line (AID 743040; further: on the % scale 0 is the no-effect control and ±100 the full control effect; nearly all actives have a fitted effect of over 20% in size)
Outline: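 Testing was done with the MDA-kb2 AR-luc line, a human breast carcinoma stably transfected with MMTV-luciferase containing AR and GR response elements. Cells were exposed 16 h at 37C before ONE-Glo luminescence detection.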

[18] = biological target: Androgen receptor (Homo sapiens) (UniProt P10275); experiment: qHTS assay to identify small molecule agonists of the androgen receptor (AR) signaling pathway (AID 743036; active means well fitted activation curve with a large enough effect in the signal ratio in the repeat runs, with a control signal flat, not every such curve was filed as active; the % refers to the signal ratio; further: on the % scale 0 is the no-effect control and ±100 the full control effect)
Outline: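 Quantitative HTS of the Tox21 10K library in HEK293 cells bearing a stably integrated UAS-controlled beta-lactamase reporter. Compound exposure lasted 16 h at 37C. Reporter activity was detected by FRET substrate fluorescence after 2 h at room temperature.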

[19] = biological target: Androgen receptor (Homo sapiens) (UniProt P10275); experiment: qHTS assay to identify small molecule antagonists of the androgen receptor (AR) signaling pathway using the MDA cell line (AID 743042; further: nearly all actives have a fitted effect of over 55% in size; further: potency means the concentration at half of the fitted maximal effect)
Outline: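 MDA-kb2 breast carcinoma cells carrying MMTV-luciferase (AR/GR responsive) were co-treated with compounds and the agonist R1881 for 16 h at 37C. Inhibition read as ONE-Glo luminescence; CellTiter-Fluor fluorescence measured in parallel for cytotoxicity.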

[20] = biological target: Androgen receptor (Homo sapiens) (UniProt P10275); experiment: qHTS assay to identify small molecule antagonists of the androgen receptor (AR) signaling pathway (AID 743035; active means well fitted inhibition curve with a large enough effect in the signal ratio in the repeat runs, not every such curve was filed as active; the % refers to the signal ratio; further: potency means the concentration at half of the fitted maximal effect)
Outline: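 R1881 agonist challenge of a HEK293 UAS-beta-lactamase AR reporter line in the presence of compound (16 h, 37C); signal taken as FRET fluorescence after 2 h with LiveBLAzer B/G substrate at room temperature.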

Chain of Androgen receptor (Homo sapiens) (P10275 whole entry, looked up): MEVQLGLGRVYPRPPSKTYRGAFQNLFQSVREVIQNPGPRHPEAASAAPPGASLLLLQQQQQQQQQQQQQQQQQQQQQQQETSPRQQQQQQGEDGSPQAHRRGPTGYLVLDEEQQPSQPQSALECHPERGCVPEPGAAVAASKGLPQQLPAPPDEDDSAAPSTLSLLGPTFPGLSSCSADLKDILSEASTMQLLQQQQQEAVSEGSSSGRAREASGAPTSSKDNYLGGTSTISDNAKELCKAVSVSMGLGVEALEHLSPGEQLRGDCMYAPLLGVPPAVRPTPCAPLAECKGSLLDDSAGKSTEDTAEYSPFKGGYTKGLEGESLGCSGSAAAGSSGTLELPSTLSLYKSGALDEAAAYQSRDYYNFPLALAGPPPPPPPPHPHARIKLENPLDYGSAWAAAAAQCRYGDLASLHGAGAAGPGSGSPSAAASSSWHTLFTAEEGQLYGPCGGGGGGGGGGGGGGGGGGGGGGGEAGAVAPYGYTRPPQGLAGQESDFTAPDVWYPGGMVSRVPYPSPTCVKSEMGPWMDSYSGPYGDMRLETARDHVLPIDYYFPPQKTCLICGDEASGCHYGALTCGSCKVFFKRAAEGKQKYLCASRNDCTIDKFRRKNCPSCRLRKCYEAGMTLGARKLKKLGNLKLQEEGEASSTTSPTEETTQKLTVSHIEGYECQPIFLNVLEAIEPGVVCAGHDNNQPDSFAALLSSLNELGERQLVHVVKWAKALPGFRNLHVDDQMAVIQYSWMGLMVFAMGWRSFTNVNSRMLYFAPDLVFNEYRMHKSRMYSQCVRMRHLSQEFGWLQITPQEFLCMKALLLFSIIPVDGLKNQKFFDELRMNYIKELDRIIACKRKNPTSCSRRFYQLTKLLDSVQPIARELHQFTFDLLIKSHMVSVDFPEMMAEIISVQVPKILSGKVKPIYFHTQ
Chain of Glucocorticoid receptor (Homo sapiens) (P04150 whole entry, looked up): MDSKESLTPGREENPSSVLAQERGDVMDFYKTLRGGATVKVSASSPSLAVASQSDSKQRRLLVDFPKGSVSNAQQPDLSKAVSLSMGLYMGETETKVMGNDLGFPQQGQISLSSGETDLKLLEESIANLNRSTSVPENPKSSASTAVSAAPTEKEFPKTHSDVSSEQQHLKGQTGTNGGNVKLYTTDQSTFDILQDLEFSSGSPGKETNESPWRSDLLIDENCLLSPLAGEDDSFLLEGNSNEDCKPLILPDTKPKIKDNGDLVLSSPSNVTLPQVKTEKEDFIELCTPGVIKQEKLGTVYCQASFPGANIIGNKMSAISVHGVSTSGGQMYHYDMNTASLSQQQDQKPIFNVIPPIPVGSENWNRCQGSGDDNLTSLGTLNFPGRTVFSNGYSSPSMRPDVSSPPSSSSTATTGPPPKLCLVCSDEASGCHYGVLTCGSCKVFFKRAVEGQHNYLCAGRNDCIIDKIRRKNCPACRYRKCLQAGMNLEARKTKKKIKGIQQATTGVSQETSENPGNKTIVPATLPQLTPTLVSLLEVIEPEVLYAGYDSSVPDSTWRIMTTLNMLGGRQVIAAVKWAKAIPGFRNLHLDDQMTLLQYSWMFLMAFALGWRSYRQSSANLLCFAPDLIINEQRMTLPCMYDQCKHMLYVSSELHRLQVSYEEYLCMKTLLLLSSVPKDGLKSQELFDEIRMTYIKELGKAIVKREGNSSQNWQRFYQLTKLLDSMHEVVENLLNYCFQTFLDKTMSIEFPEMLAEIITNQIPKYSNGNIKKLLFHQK

C[C@@]12CCC[C@H]1[C@@H]1CC[C@H]3C[C@@H](O)CC[C@]3(C)[C@H]1CC2
inactive: outcome [1] | Potency [2] | outcome [3] | outcome [4] | outcome [5] | Potency [6] | outcome [7] | Potency [8] | Potency [9] | Potency [10] | Potency [11] | Potency [12] | Potency [13] | Potency [14]

O=C1NCCN1CCO
inactive: outcome [1] | Potency [2] | outcome [3] | outcome [4] | outcome [5] | Potency [6] | outcome [7] | Potency [15] | Potency [10] | Potency [11] | Potency [12] | Potency [13] | Potency [14] | Potency [16]

CN1C(C(=O)Nc2ccccn2)=C(O)c2sccc2S1(=O)=O
inactive: fluorescence, % of fluorescein [1] -0.0339% [at 18.6 µM] | fluorescence, % of fluorescent control [2] 2.91% [at 18.6 µM] | activity change [3] -0.011% [at 18.6 µM] | fluorescence, % of fluorescent control [4] 0.306% [at 18.6 µM] | fluorescence, % of Rose Bengal [5] -0.0396% [at 18.6 µM] | fluorescence, % of fluorescent control [6] 0.579% [at 18.6 µM] | fluorescence, % of fluorescein control [7] -0.0069% [at 18.6 µM] | Potency [8] | Potency [9] | Potency [10] | Potency [11] | Potency [13]

C[C@@H]1CC(=O)NN=C1c1ccc(NN=C(C#N)C#N)cc1
active: Potency [11] 18.8 µM | Potency [12] 18.8 µM | Potency [13] 21.1 µM | Potency [16] 29.8 µM
inactive: outcome [1] | Potency [2] | outcome [3] | outcome [4] | outcome [5] | Potency [6] | outcome [7] | Potency [15] | outcome [17]

CC1(C)[C@@H](OC(=O)CCC(=O)O)CC[C@]2(C)[C@H]3C(=O)C=C4[C@@H]5C[C@@](C)(C(=O)O)CC[C@]5(C)CC[C@@]4(C)[C@]3(C)CC[C@@H]12
inactive: fluorescence, % of fluorescein [1] -0.0149% [at 18.6 µM] | fluorescence, % of fluorescent control [2] -0.141% [at 18.6 µM] | activity change [3] -0.0002% [at 18.6 µM] | fluorescence, % of fluorescent control [4] 0.073% [at 18.6 µM] | fluorescence, % of Rose Bengal [5] 0.105% [at 18.6 µM] | fluorescence, % of fluorescent control [6] 0.0251% [at 18.6 µM] | fluorescence, % of fluorescein control [7] 0.0091% [at 18.6 µM] | Potency [8] | Potency [9] | Potency [10] | Potency [11] | Potency [12] | Potency [13] | Potency [16]

Cc1[nH]cnc1CN1CCc2c(c3ccccc3n2C)C1=O
inactive: outcome [1] | Potency [2] | outcome [3] | outcome [4] | outcome [5] | Potency [6] | outcome [7] | Potency [15] | Potency [10] | Potency [11] | Potency [12] | Potency [13] | Potency [14] | Potency [16]

O=C(OCC(O)CO)c1ccccc1Nc1ccnc2cc(Cl)ccc12 (stereo not given)
inactive: fluorescence, % of fluorescein [1] -0.106% [at 18.6 µM] | fluorescence, % of fluorescent control [2] 0.416% [at 18.6 µM] | activity change [3] 0.0295% [at 18.6 µM] | fluorescence, % of fluorescent control [4] 0.0763% [at 18.6 µM] | fluorescence, % of Rose Bengal [5] 0.268% [at 18.6 µM] | fluorescence, % of fluorescent control [6] 0.0675% [at 18.6 µM] | fluorescence, % of fluorescein control [7] -0.0285% [at 18.6 µM] | fluorescence, % of fluorescent control [15] 0.322% [at 18.6 µM] | Potency [10] | Potency [12] | Potency [14] | outcome [18] | outcome [17] | Potency [16] | Potency [19]

O=C1c2ccccc2C(=O)C1c1nc2ccccc2c(Br)c1O
inactive: outcome [1] | Potency [2] | outcome [3] | outcome [4] | outcome [5] | Potency [6] | outcome [7] | Potency [8] | Potency [9] | Potency [10] | Potency [12] | Potency [14]

CC1=Nc2ccc3ccccc3c2C1(C)C
inactive: outcome [1] | Potency [2] | outcome [3] | outcome [4] | outcome [5] | Potency [6] | outcome [7] | Potency [15] | Potency [10] | outcome [18] | outcome [17] | Potency [19]

CC(=O)Nc1ccc(C)cc1C
inactive: outcome [1] | Potency [2] | outcome [3] | outcome [4] | outcome [5] | Potency [6] | outcome [7] | Potency [15] | Potency [10] | Potency [12] | Potency [13] | Potency [14] | Potency [16]

Cc1ccc(Cl)c(Nc2ccccc2C(=O)O)c1Cl
inactive: outcome [1] | Potency [2] | outcome [3] | outcome [4] | outcome [5] | Potency [6] | outcome [7] | Potency [15] | Potency [13] | Potency [14] | Potency [16]

O=C1Cc2ccccc2N1c1c(Cl)cccc1Cl
active: Potency [11] 24.3 µM | Potency [12] 34.4 µM | Potency [13] 27.3 µM | Potency [20] 54.9 µM | Potency [19] 61.1 µM
inactive: outcome [1] | Potency [2] | outcome [3] | outcome [4] | outcome [5] | Potency [6] | outcome [7] | Potency [15] | Potency [10] | outcome [17] | Potency [16]

Cc1cscn1
inactive: outcome [1] | Potency [2] | outcome [3] | outcome [4] | outcome [5] | Potency [6] | outcome [7] | Potency [15] | Potency [10] | Potency [11] | Potency [12] | Potency [13] | Potency [14] | outcome [18] | outcome [17] | Potency [19]

CCOC(=O)c1ccc(I)cc1
inactive: outcome [1] | Potency [2] | outcome [3] | outcome [4] | outcome [5] | Potency [6] | outcome [7] | Potency [15] | Potency [10] | Potency [11] | Potency [12] | Potency [13] | Potency [14] | Potency [16]
